# The whole screen tested about 48,000 compounds, of which about 13,000 (27%) showed an effect of 50% or more. The list shows a part of the results.
# Test system: Wolbachia pipientis
# Test: Anti-Wolbachia Cell-Based Screen
# Format: functional
# Design: scale not given: in the data most compounds retested in dose-response had high values
# Settings: 5 µM
row,Compound,Percent Effect
1,CCC(C)(CC(=O)OC)NCc1noc(C)n1 (stereo not given),-21.8%
2,CC(C)N(C)CC(=O)N1CCCC(c2ccc(C(=O)O)cc2)C1 (stereo not given),-10.1%
3,Cc1ccc(C(=O)N2CCCCC2CNC(N)=O)cc1F (stereo not given),100.6%
4,Cc1cc(C[C@@H]2COC[C@@H]2NC(=O)CNC(=O)N(C)C)on1,-9.814%
5,c1cc(-c2c[nH]nc2C2CCCCC2)nc(N2CCCCCC2)n1,78.4%
6,CCOC(=O)NC(CNC(=O)c1cccc(C)n1)CC(C)C (stereo not given),-0.9976%
7,O=C(OCc1cccc(F)c1)c1cccc(C(=O)N2CCCC2)n1,-9.061%
8,Cc1nc(CN(C)c2nccc(N(C)C)n2)cs1,-6.579%
9,COc1c(CNC2CCCc3ccccc32)c(C(C)C)nn1C (stereo not given),-2.774%
10,c1cnn(CCC2CCN(Cc3ccc4[nH]ccc4c3)CC2)c1,-20.25%
11,COCCCNC(=O)CN(C)C(=O)c1cc(C)sc1C,-3.68%
12,COC1CCN(CCNC(=O)C2CCCCC2)CC1,-3.467%
13,COc1cc(CNCc2ccco2)ccc1OCCO.Cl,-24.56%
14,Cc1oc(CNC(=O)Cc2ccc3ccccc3c2)cc1C(=O)O,-0.3002%
15,CC(C)c1nc(CN(C)C(=O)CNC(N)=O)cs1,-43.04%
16,COCC(=O)N1CCC(C(=O)N(C)C(C)c2ccon2)CC1 (stereo not given),2.013%
17,CS(=O)(=O)CCOCCNc1ccc(Br)cn1,-8.426%
18,CCN(CC)C1CCN(C(=O)c2cc3cc(C)cc(C)c3nc2C)CC1.Cl,152.2%
19,N#CCCN(C(=O)CN1CCCC1c1ccccc1Cl)c1ccccc1 (stereo not given),-18.96%
20,CC/N=c1\nc(NCC)nc2n1C(O)(Nc1ccc(C)cc1C)CS2 (stereo not given),134.3%

row,Compound,Percent Effect
1,COc1ccc2c(C)c(C(=O)NCCCc3csc(N)n3)oc2c1,-14.38%
2,CC(C)c1nc(CC(=O)Nc2nc(CN3CCCCCC3)cs2)cs1,13.84%
3,CN(C)C(=O)CN1CCc2ncnc(N(C)C)c2CC1.O=C(O)C(F)(F)F,89.81%
4,COc1ccccc1C(=O)N1CCCC1Cn1cc(C)cn1 (stereo not given),-4.126%
5,CCN(Cc1nc2c(cnn2C)c(=O)[nH]1)c1ccccc1C,-6.85%
6,CNc1ncc(C(=O)N2CC[C@@](O)(C3CCOCC3)[C@H](C)C2)cn1,-7.674%
7,COCc1noc(-c2ccc(N3CCCCC3CO)nc2)n1 (stereo not given),-1.816%
8,Cc1cc(C(=O)N(C)Cc2ccoc2)c(NC(=O)C(C)(C)C)s1,-2.438%
9,CC(c1ccco1)N(C(=O)c1cc2c([nH]c1=O)CCCC2=O)C1CC1 (stereo not given),-5.594%
10,CCOC(C)c1nc(CN2CCN(c3nccc(C)n3)CC2)cs1 (stereo not given),-8.527%
11,Cc1oc(-c2ccc(Cl)cc2)nc1C(=O)NC1=NCCS1,-49.42%
12,CCCc1cc(C(=O)N[C@H](C)[C@@H](O)c2ccc(O)cc2)n(C)n1,110%
13,CN(C)[C@@H]1CO[C@H](CNC(=O)c2ccccc2)[C@H]1O,9.178%
14,O=C(NCCc1cccs1)[C@]12COC[C@H]1CN(c1ncccn1)C2.O=C(O)C(F)(F)F,-26.22%
15,Cc1cnc2n(c1=O)CC(C(=O)Nc1ccccc1Cl)CS2 (stereo not given),-3.995%
16,COc1cccc(CNc2cc(C)nc(-c3ccncc3)n2)c1O,-14.65%
17,CSc1nc(C2CC2)nc(C)c1C(=O)NCc1ccco1,-1.039%
18,CCN(CC)S(=O)(=O)CC(=O)Nc1ccsc1,-11.66%
19,Cc1c(CN2CCCCC2)c(O)n(CCCO)c(=O)c1C#N,106.4%
20,OC1(CN2CCC(Cc3ncccn3)CC2)CCCCC1,116.2%

row,Compound,Percent Effect
1,Cc1cnccc1-c1cnn(CCNC(=O)c2cccnc2)c1C1CC1.Cl,156.9%
2,CCn1nc(C)c2ncnc(NCC(=O)N3CCOCC3)c21,4.727%
3,COC(=O)c1ccc(C(=O)NCc2nn(C)c3c2COCC3)cc1,116.6%
4,Cc1ccc(-n2c(COC(C)C)n[nH]c2=O)cc1,-8.363%
5,CC(=O)N1CCCC1C(=O)NCCOc1cc(C)cc(C)c1 (stereo not given),2.584%
6,Cc1csc([C@@H]2C[C@@H]3CCN(Cc4cnn(C)c4)C[C@H]3O2)n1,-7.419%
7,Cc1cc(CNC(=O)NC(C)c2ccccc2)no1 (stereo not given),-4.939%
8,CNC(=O)CCc1cc(C2CCCCN2C(C)C)nc(C)n1 (stereo not given),119%
9,CN(Cc1ccsc1)C(=O)CNC(=O)N1CCc2ccccc2C1,90.63%
10,O=C(O)C(F)(F)F.O=C(O)C(F)(F)F.c1cncc(OCc2nnn3c2CN(Cc2ccsc2)CCC3)c1,-20.94%
11,CC(C)CN1CC[C@@H]2[C@@H]1CCN2C(=O)N1CCCC1.O=C(O)C(F)(F)F,-1.369%
12,O=C(NC[C@]1(O)CCN(Cc2ccsc2)C[C@H]1O)c1c[nH]cn1,99.16%
13,CC(Cn1cncn1)NCc1nncn1C1CCCCC1 (stereo not given),-14%
14,CC(C)[C@@H]1CN(S(=O)(=O)Cc2ccccc2)C[C@H]1C(=O)O,3.081%
15,CCN(CC)c1nc2sc(C(=O)NC(C)(C)C(=O)OC)cc2s1,3.402%
16,O=C(OCCNc1ncccn1)c1ccc(Br)s1,-22.12%
17,O=C(NCCN1CCOCC1)c1cc2c(s1)CCN2Cc1cccnc1,-4.667%
18,Cc1ccc2c(c1)C(NC(=O)N(C)C)CC21CCN(CC2CC2)CC1.O=C(O)C(F)(F)F (stereo not given),116.9%
19,COCCCN1CCC(N(Cc2noc(C)n2)C(C)=O)C1 (stereo not given),116.1%
20,O=C(O)c1c(Cl)ncn1-c1ccccc1,76.14%

# Source: ChEMBL document CHEMBL3988442, “University of Dundee, Small-Polar-MMV Screening Library” (2021)
